We go through 8 compounds from PubChem BioAssay (Tox21).

Assay [1] can be described thus: qHTS assay to identify small molecule agonists of the estrogen receptor alpha (ER-alpha) signaling pathway in the presence of an antagonist - cell viability counter screen (AID 1259386).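 Further: series mostly up to about 92 µM; cells exposed to compounds for 22 h at 37 °C before the viability read; nearly all actives have a fitted effect of over 30% in size.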 In outline: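 VM7Luc4E2, stripped-serum pre-culture 5 d; 24hr plating; +ICI-182,780 10.0nM final; cpds 15 conc, 22hr, 37C/5% CO2; CellTiter-Fluor added at 21hr, fluorescence 1hr later.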
In general terms: In qHTS, concentration-response curves come from the screen itself.

Assay [2] has as its target Progesterone receptor (Homo sapiens) (UniProt P06401). Description: qHTS assay to identify small molecule agonists of the progesterone receptor (PR) signaling pathway (AID 1346784; calls by dose curve; further: nearly all actives have a fitted effect of over 30% in size). In outline: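 Agonist mode, quantitative HTS format in a HEK 293T line expressing a UAS-controlled beta-lactamase reporter; 16 hr compound exposure at 37C in 2% charcoal-stripped FBS, then LiveBLAzer B/G FRET fluorescence.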

Assay [3] has the same target. Nature of the assay: qHTS assay to identify small molecule antagonists of the progesterone receptor (PR) signaling pathway (AID 1346795; active means well fitted inhibition curve with a large enough effect in the signal ratio in the repeat runs, not every such curve was filed as active; the % refers to the signal ratio). In outline:
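HEK293T PR-UAS-bla reporter cells in charcoal-stripped serum (2%) received compound after a 6 hr settling period, followed by R5020 agonist at 1 nM final; 16 hr incubation preceded the FRET substrate step and fluorescence measurement.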

Assay [4] in a line: qHTS assay to identify small molecule antagonists of the progesterone receptor (PR) signaling pathway - cell viability counter screen (AID 1346798). Further: series mostly up to about 92 µM; nearly all actives have a fitted effect of over 50% in size. The method in brief: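 Same-well multiplex: after 16 hr at 37C with compound and R5020 stimulation, HEK293T cells carrying a UAS-bla reporter received LiveBLAzer substrate (2 hr RT), then CellTiter-Glo (30 min RT) for luminescent viability.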

Assay [5] is described as follows: qHTS assay to identify small molecule agonists of the progesterone receptor (PR) signaling pathway - cell viability counter screen (AID 1346799; calls by dose curve; further: nearly all actives have a fitted effect of over 45% in size). In outline: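 Counter screen for cytotoxicity: compound-treated PR-UAS-bla HEK293T cells (16 hr, 37C, 5% CO2) were assayed with CellTiter-Glo, luminescence measured after 30 min at room temperature.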
Assay [6] is described as follows: qHTS assay to identify small molecule antagonists of the TGF-beta/Smad signaling pathway - cell viability counter screen (AID 1346824). Further: nearly all actives have a fitted effect of over 50% in size. The method in brief: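 Cytotoxicity counter-screen run in the same wells as the beta-lactamase Smad reporter read: CellTiter-Glo luminescence after 30 min at room temperature. HEK 293T SBE-bla cells had 5 hr compound exposure at 37 C with TGF-beta1 (0.25 ng/mL stock).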

Assay [7] is described as follows: qHTS assay to identify small molecule agonists of the TGF-beta/Smad signaling pathway (AID 1346859; active means well fitted activation curve with a large enough effect in the signal ratio in the repeat runs, not every such curve was filed as active; the % refers to the signal ratio; further: series mostly up to about 77 µM). The method in brief: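 Smad-responsive beta-lactamase reporter cells (HEK 293T) received compounds from DMSO stocks after overnight attachment, were incubated 5 hr, then treated 2 hr with FRET substrate before dual-emission fluorescence measurement (405 nm excitation).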

Assay [8] deals with Thyrotropin-releasing hormone receptor (Homo sapiens) (UniProt P34981). Description: qHTS assay to identify small molecule antagonists of the thyrotropin-releasing hormone receptor (TRHR) signaling pathway (AID 1346877; active means well fitted inhibition curve with a large enough effect in the repeat runs, not every such curve was filed as active; further: series mostly up to about 51 µM). The method in brief:
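Intracellular calcium fluorescence, read kinetically every second over 3 min, reports TRH-evoked signalling in HEK293 cells carrying TRHR. Test compounds were added 5 min ahead of a 1 nM TRH challenge.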

Assay [9] shares this target. Description: qHTS assay to identify small molecule agonists of the thyrotropin-releasing hormone receptor (TRHR) signaling pathway (AID 1346891; calls by dose curve;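 further: HEK293 cells expressing TRHR with calcium dye readout; series mostly up to about 58 µM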). In outline: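 Agonist-mode calcium mobilisation screen: TRHR-transfected HEK293 cells cultured overnight (18 h), dye-loaded for 2 h at 37 °C, exposed to compounds, and monitored by fluorescence for 3 min.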
Assay [10] can be described thus: Human pregnane X receptor (PXR) small molecule agonists, qHTS cell viability counter screen (AID 1346977). Further: nearly all actives have a fitted effect of over 50% in size. In outline: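 Measures live-cell protease fluorescence (CellTiter-Fluor) in PXR-Luc HepG2 cells treated 24hr with compounds at 37C. Cells had 5hr to attach before pin transfer of DMSO solutions.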
The nature of assay [11]: Caspase-3/7 induction in CHO-K1 cells by small molecules, qHTS assay (AID 1346980). Further: nearly all actives have a fitted effect of over 15% in size. In outline:
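Luminescent Caspase-Glo 3/7 read (30min, room temperature) quantified apoptosis induction. Cells were wild-type CHO-K1, treated with compound for 17hr at 37 C and 5% CO2.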

A short description of assay [12]: Caspase-3/7 induction in HepG2 cells by small molecules, qHTS cell viability counter screen (AID 1346981). Further: series mostly up to about 92 µM; nearly all actives have a fitted effect of over 30% in size. In outline: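 HepG2, WT, 2,000 cells/well; 5 hr pre-incubation 37 C/5% CO2; compound pin-transferred from DMSO; 16 hr exposure; CellTiter-Fluor, 1 hr; fluorescence read.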
Assay [13] has as its target Cytochrome P450 2D6 (Homo sapiens) (UniProt P10635). Nature of the assay: Cytochrome P450 Family 2 Subfamily D Member 6 (CYP2D6) small molecule antagonists: luciferase reporter qHTS assay (AID 1671196). Further: series mostly up to about 120 µM; nearly all actives have a fitted effect of over 50% in size. In outline: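 Read-out is luminescence from luciferin formed by CYP2D6 turnover of a proluciferin substrate, recorded as relative luminescence units. Reactions ran 1 h at room temperature after NADPH regeneration solution was added.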
For orientation: In a reporter assay the amount or activity of a reporter protein is the signal.

Assay [14] can be described thus: Caspase-3/7 induction in HepG2 cells by small molecules, qHTS assay (AID 1346978). Further: nearly all actives have a fitted effect of over 15% in size. Further: potency means the concentration at half of the fitted maximal effect. The method in brief: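 Caspase-3/7 induction was measured by Caspase-Glo 3/7 luminescence (30 min, room temperature) after a 17 hr compound exposure of wild-type HepG2 cells seeded at 2,000 per well and pre-incubated 5 hr.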
A short description of assay [15]: Caspase-3/7 induction in CHO-K1 cells by small molecules, qHTS cell viability counter screen (AID 1346979). Further: nearly all actives have a fitted effect of over 35% in size. Further: potency means the concentration at half of the fitted maximal effect. In outline: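 In the same wells as the caspase read, viability of compound-treated wild-type CHO-K1 cells was assessed using CellTiter-Fluor, added after 16hr at 37C and measured by fluorescence following 1hr further incubation.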
In assay [16] the target is Nuclear receptor subfamily 1 group I member 2 (Homo sapiens) (UniProt O75469). Description: Human pregnane X receptor (PXR) small molecule agonists, qHTS assay (AID 1346982). Further: nearly all actives have a fitted effect of over 35% in size. Further: potency means the concentration at half of the fitted maximal effect. In outline:
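Luciferase signal from ONE-Glo (30 min, room temperature) measured activation of hPXR-driven CYP3A4 reporter expression in PXR-Luc HepG2 cells treated with compounds for 24 hr at 37 C.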

Assay [17] deals with Nuclear receptor subfamily 1 group I member 2 (Rattus norvegicus) (UniProt Q9R1A7). Description: Rat pregnane X receptor (rPXR) activation by small molecules, qHTS assay (AID 1346983). Further: nearly all actives have a fitted effect of over 20% in size. Conditions: rPXR luciferase reporter cells, One-Glo luminescence, 24 h; stronger effect = higher value. The method in brief:
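Luminescent readout (One-Glo luciferase, 30 min room temperature) followed 24 hr compound treatment at 37 C of rPXR cells plated 2,000 per well and preincubated 5hr; qHTS format with compounds delivered in DMSO.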

Assay [18] concerns the target Nuclear receptor subfamily 1 group I member 2 (Homo sapiens) (UniProt O75469). Nature of the assay: CYP3A4 induction through human pregnane X receptor (PXR) by small molecules, qHTS assay (AID 1346984). Further: nearly all actives have a fitted effect of over 40% in size. In outline: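 Luminescence readout: luciferase signal after One-Glo (30 min, room temperature), following 3 h at 37C with 3uM final Luciferin-IPA P450 substrate. Cells were DPX-2 (HepG2, PXR/CYP3A4-luc co-transfected) dosed for 24 h.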

Assay [19] shares this target. Description: Human pregnane X receptor (PXR) activation by small molecules, qHTS assay (AID 1346985). Further: nearly all actives have a fitted effect of over 40% in size. In outline:
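DPX-2 cells (HepG2 co-transfected with a PXR response element and a CYP3A4-promoter luciferase construct) were seeded at 2,000 per well, rested 5 hr at 37C, then exposed to DMSO-dissolved compounds for 24 hr. Activation was read as luciferase luminescence.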

The nature of assay [20]: qHTS assay to identify small molecule agonists of the TGF-beta/Smad signaling pathway - cell viability counter screen (AID 1346829). Further: top concentration of the series differs between compounds; nearly all actives have a fitted effect of over 45% in size. In outline: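 CellTiter-Glo luminescence readout; SBE-bla HEK 293T cells, overnight plating, compound 5 hr at 37 C/5% CO2, then bla substrate 2 hr RT, then CellTiter-Glo 30 min RT.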

Values without a mark were called inactive. Inconclusive results are not listed. The source made the active and inactive calls. Unless noted, the call rests on the fitted dose curve; in most records, active means well fitted curve in the direction sought with a large enough effect in the repeat runs; inconclusive means weak or mixed curves; inactive means no such curve, though single readings can be large; an effect the other way counts as inactive or inconclusive.
On the % scale 0 is the no-effect control and ±100 the full control effect.

Thyrotropin-releasing hormone receptor (Homo sapiens), sequence (P34981 whole entry, looked up): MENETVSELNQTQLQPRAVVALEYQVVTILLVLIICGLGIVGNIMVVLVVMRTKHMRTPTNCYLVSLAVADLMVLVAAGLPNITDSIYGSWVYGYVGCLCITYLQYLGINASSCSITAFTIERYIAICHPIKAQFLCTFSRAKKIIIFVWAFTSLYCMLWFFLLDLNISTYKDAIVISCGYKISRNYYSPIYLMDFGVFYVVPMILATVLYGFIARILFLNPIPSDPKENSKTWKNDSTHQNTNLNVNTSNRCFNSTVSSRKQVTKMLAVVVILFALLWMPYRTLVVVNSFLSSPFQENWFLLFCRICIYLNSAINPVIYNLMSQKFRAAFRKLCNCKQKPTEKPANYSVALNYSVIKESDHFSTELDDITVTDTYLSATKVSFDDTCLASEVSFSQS
Progesterone receptor (Homo sapiens), sequence (P06401 whole entry, looked up): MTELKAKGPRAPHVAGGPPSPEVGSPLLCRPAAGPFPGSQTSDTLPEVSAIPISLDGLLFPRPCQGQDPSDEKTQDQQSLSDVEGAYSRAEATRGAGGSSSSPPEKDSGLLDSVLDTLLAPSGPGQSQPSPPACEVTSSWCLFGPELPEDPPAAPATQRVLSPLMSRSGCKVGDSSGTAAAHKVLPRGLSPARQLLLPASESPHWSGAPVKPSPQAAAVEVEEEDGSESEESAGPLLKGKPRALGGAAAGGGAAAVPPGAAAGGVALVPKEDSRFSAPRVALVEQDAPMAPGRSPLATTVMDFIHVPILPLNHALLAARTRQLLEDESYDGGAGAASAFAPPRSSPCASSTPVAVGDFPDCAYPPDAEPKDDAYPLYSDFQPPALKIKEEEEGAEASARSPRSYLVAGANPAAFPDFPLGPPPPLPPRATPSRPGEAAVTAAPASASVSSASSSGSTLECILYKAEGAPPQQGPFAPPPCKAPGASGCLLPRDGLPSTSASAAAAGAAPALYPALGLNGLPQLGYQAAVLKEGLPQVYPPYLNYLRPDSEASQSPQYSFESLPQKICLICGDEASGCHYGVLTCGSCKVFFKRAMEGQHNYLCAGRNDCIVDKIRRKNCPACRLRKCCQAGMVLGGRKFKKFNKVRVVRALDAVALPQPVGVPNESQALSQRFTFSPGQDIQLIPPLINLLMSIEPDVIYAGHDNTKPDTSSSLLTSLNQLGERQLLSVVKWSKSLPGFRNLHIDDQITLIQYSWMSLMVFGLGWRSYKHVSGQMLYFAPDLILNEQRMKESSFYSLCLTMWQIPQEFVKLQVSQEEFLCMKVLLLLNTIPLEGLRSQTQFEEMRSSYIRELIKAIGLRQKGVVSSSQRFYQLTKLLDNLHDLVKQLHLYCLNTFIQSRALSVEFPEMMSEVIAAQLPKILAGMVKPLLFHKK
Nuclear receptor subfamily 1 group I member 2 (Homo sapiens), sequence (O75469 whole entry, looked up): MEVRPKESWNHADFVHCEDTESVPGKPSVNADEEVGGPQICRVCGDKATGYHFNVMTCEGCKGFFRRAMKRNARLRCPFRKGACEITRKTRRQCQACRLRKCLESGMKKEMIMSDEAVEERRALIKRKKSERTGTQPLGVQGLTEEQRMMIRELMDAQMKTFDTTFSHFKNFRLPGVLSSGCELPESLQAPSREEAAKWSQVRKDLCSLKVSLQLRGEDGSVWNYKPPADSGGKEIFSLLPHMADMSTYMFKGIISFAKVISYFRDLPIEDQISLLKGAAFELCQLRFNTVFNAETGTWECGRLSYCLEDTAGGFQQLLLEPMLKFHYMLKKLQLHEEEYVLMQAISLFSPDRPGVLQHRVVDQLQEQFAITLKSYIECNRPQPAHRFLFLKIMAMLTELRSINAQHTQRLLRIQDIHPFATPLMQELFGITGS
Cytochrome P450 2D6 (Homo sapiens), sequence (P10635 whole entry, looked up): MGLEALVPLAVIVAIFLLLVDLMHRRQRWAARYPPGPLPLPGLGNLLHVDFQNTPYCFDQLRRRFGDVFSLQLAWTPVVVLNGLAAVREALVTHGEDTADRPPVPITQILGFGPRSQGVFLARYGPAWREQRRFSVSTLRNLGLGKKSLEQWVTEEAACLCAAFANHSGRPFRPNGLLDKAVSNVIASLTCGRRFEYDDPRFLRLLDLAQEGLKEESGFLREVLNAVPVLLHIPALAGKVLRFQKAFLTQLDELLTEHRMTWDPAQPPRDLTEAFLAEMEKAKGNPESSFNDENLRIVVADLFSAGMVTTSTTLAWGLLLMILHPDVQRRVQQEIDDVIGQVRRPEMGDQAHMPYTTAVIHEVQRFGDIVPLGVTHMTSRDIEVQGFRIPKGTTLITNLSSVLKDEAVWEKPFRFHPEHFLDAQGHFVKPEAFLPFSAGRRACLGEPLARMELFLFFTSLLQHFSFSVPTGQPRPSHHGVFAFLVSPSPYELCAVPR
Nuclear receptor subfamily 1 group I member 2 (Rattus norvegicus), sequence (Q9R1A7 whole entry, looked up): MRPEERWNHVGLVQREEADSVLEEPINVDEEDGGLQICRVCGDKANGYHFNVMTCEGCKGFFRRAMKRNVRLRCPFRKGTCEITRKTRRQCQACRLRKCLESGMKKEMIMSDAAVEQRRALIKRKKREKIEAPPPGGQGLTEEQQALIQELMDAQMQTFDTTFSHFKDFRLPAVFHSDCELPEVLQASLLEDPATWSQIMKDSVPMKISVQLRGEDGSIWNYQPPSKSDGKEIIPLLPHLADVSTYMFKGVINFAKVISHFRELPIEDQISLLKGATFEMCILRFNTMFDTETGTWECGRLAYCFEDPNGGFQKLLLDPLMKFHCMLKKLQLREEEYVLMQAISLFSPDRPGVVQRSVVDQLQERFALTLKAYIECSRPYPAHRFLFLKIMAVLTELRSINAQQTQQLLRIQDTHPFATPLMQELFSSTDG

With `C=CC(=O)OCCOC(=O)C=C`, the Potency result in assay [1], in assay [2], in assay [3], in [4], in assay [5] and in assay [6] was “inactive” each time. Further, the Potency entry in assay [7], in assay [8], in assay [10], in assay [11], in [12] and in assay [13] was “inactive” each time. The call in assay [9] was inactive.
As for `Nc1nc(N)nc(-c2cc(Cl)ccc2Cl)n1`, the Potency result in assay [1], in assay [2], in [3], in assay [4], in assay [5] and in assay [6] was “inactive” each time. Moreover, the Potency entry in assay [8], in assay [10], in [14], in [15], in assay [11] and in [12] was “inactive” throughout. Besides, the Potency entry in assay [16], in [18], in assay [19] and in assay [13] was “inactive” throughout. Moreover, the result in assay [9] was inactive. Moreover, the max activation in assay [17] is -2.66%.
On to `O=[N+]([O-])c1cccc(C(F)(F)F)c1`, for which the Potency entry in assay [1], in assay [2], in assay [3], in [4], in assay [5] and in [6] was “inactive” each time. The Potency result in [7], in assay [8], in assay [10], in [15], in assay [11] and in assay [12] was “inactive” in each case. Also, the Potency result in [16] and in assay [13] was “inactive” in each case. For the same compound, the result in assay [9] was inactive.
As for `CC(C)(C)c1ccc(C(O)CCCN2CCC(C(O)(c3ccccc3)c3ccccc3)CC2)cc1` (centres undefined), the Potency entry in assay [1], in assay [2], in assay [3], in [4], in assay [5] and in [6] was “inactive” in each case. For the same compound, the Potency entry in assay [10] and in [16] was “inactive” each time. For the same compound, the Potency in assay [14] and in assay [15] was 11.9 µM (active) in each case.
As for `CC(C)OC(=O)C(O)(CC(=O)O)CC(=O)O`, the Potency result in [1], in assay [2], in [3], in assay [4], in assay [6] and in assay [20] was “inactive” throughout. The Potency result in assay [7], in [8], in assay [10], in [14], in assay [15] and in [11] was “inactive” in each case. Moreover, the Potency result in assay [12] and in assay [13] was “inactive” each time. Further, the result in [9] was inactive. Further, in assay [16], the Potency was 48.6 µM (active).
Regarding `CCCCCC/C=C\CCCCCCCC(=O)O`, the Potency result in assay [1], in [2], in assay [3], in assay [4], in [6] and in [20] was “inactive” in each case. The Potency entry in assay [7], in assay [8], in assay [10], in assay [14], in [11] and in assay [12] was “inactive” throughout. The Potency result in assay [16] and in assay [13] was “inactive” each time. Besides, the result in assay [9] was inactive.
Turning to `CCCCCCCCCCOC(=O)c1ccccc1C(=O)OCCCCCCCC`, the Potency result in assay [1], in [2], in assay [3], in [4], in assay [6] and in [20] was “inactive” in each case. Moreover, the Potency result in assay [7], in assay [8], in [10], in [14], in [15] and in assay [11] was “inactive” throughout. For the same compound, the Potency result in [12], in assay [16] and in [13] was “inactive” throughout. Moreover, the compound was classed as inactive in [9].
Take `O=C(O)c1cc(-c2ccc(F)cc2F)ccc1O`: the Potency entry in assay [1], in assay [2], in assay [3], in assay [4], in assay [5] and in assay [6] was “inactive” each time. Also, the Potency entry in assay [20], in assay [10], in assay [14], in assay [15], in [11] and in [12] was “inactive” each time. For the same compound, the Potency result in [16], in assay [19] and in assay [13] was “inactive” each time. Further, the max activation in assay [17] was -2%.
